Measured values published in the supplement of paper PMC10849652.
The full data set covers some 7,900 targets. This sample favours those with a hit. About 0.6% of all pairs of compound and target were hits. Unmarked numbers belong to inactive results.

Legend:
Experiment in all cases: log2 fold change, soluble protein after heating vs DMSO (PISA); higher = thermal stabilisation; K562 cells, 10 uM, 30 min; active = over 0.2 and 3.5 SD of the protein, either way, in both replicates (recomputed)
IRAK-1-4 Inhibitor I = compound: C1COCCN1CCN2C3=CC=CC=C3N=C2NC(=O)C4=CC(=CC=C4)[N+](=O)[O-] [IRAK-1-4 Inhibitor I]
Outline: (§1)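 Soluble protein was defined as the supernatant after 21,000xg for 90 min. It came from K562 cells at 2×10^6 cells/mL given 10 μM compound for 30 min, heated in aliquots for 3 min across 48°C-58°C, pooled, and extracted in PBS with 0.5% NP-40 at 4°C, and was quantified by TMTpro 16plex LC-MS/MS with equalised channel sums. Thermal stability against control samples, from duplicates, is reported as log2 fold change.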

ibrutinib = compound: C=CC(=O)N1CCC[C@@H](n2nc(-c3ccc(Oc4ccccc4)cc3)c3c(N)ncnc32)C1 [ibrutinib]
Outline: as §1

[1] = compound: CC(=O)c1cnc2ccc(-c3cc(Cl)c(O)c(Cl)c3)nc2c1N[C@H]1CC[C@H](CN(C)C)CC1
Outline: as §1

ralimetinib = compound: CC(C)(C)Cn1c(N)nc2ccc(-c3[nH]c(C(C)(C)C)nc3-c3ccc(F)cc3)nc21 [ralimetinib]
Outline: as §1

[2] = compound: CC(C)(O)CC(=O)NCCn1ccc2ncnc(Nc3ccc(Oc4cccc(C(F)(F)F)c4)c(Cl)c3)c21
Outline: as §1

[3] = compound: CC(C)C1=C2N=C(C=C(N2N=C1)NCC3=CC=CC=C3)NCCCCCCN
Outline: as §1

[4] = compound: CC(C)C[C@@H](C=O)NC(=O)[C@H](CC(C)C)NC(=O)[C@H](CC(C)C)NC(=O)OCc1ccccc1
Outline: as §1

pinometostat = compound: CC(C)N(C[C@H]1O[C@@H](n2cnc3c(N)ncnc32)[C@H](O)[C@@H]1O)[C@H]1C[C@@H](CCc2nc3cc(C(C)(C)C)ccc3[nH]2)C1 [pinometostat]
Outline: as §1

[5] = compound: CC1=C(C(CC(=O)N1)C2=CC=C(C=C2)C(F)(F)F)C(=O)NC3=C(C=C4C(=C3)C=NN4)F
Outline: as §1

[6] = compound: CC1=C(C2=C(C=C1)C(=O)C3=CC=CC=C3N2CCCN)C
Outline: as §1

Sequence of UniProt Q5T5Y3 (Q5T5Y3 whole entry, looked up): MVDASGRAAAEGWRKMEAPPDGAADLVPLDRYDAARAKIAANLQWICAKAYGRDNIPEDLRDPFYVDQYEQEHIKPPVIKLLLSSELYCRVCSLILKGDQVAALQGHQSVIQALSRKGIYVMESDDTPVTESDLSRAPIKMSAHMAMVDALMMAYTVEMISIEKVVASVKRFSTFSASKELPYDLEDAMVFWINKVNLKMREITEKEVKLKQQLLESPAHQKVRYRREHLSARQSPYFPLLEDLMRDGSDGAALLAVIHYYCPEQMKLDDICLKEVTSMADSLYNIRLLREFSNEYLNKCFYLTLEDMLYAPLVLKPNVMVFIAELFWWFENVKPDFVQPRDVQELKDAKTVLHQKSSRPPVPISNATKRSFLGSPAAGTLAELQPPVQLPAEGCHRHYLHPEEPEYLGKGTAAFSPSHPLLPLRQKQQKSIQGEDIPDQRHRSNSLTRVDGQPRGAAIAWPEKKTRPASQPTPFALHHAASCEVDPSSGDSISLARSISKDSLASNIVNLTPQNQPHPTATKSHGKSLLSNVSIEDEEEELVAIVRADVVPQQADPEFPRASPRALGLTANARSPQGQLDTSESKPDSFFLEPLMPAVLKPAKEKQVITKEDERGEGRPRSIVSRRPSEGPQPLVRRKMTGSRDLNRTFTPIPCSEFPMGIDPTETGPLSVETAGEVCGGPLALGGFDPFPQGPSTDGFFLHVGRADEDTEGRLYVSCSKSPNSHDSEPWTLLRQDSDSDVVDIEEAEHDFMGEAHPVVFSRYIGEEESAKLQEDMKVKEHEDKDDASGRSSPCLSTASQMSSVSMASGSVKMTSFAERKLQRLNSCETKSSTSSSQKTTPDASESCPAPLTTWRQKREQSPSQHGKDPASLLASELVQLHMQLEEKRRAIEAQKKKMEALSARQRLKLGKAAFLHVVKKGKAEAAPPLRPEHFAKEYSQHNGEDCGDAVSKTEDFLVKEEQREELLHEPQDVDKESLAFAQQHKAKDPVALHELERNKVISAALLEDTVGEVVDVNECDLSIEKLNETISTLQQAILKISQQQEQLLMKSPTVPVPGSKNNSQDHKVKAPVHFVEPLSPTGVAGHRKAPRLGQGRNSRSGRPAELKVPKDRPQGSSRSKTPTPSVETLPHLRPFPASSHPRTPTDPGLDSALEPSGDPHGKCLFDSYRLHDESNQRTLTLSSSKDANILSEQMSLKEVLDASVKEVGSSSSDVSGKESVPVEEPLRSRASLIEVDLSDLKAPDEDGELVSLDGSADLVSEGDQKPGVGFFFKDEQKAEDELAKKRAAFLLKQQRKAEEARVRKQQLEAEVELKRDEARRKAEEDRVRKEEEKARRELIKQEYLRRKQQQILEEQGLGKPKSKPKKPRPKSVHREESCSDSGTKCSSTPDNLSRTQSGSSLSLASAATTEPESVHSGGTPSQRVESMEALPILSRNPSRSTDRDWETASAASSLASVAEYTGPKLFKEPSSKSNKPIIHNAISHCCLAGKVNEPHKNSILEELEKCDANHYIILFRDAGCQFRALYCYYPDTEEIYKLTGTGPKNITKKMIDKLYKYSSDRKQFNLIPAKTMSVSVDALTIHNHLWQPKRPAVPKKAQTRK
Sequence of UniProt Q9H444 (Q9H444 whole entry, looked up): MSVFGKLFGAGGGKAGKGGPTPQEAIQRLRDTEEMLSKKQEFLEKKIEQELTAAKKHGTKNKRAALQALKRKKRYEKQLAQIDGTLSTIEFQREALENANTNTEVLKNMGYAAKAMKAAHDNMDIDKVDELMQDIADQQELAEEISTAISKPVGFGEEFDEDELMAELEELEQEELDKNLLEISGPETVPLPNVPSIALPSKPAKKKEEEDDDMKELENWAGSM
Sequence of UniProt P49336 (P49336 whole entry, looked up): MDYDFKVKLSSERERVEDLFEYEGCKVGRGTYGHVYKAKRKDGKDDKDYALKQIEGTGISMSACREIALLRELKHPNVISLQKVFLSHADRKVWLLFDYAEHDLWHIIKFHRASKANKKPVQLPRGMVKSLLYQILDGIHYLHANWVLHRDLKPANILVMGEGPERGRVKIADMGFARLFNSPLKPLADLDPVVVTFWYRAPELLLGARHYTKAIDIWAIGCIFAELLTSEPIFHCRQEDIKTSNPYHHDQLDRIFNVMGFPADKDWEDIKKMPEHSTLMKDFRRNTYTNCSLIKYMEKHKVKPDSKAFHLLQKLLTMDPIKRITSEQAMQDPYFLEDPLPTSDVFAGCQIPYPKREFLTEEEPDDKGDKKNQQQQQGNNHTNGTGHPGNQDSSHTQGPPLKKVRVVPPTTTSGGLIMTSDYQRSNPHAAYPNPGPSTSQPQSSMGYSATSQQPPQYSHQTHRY
Sequence of UniProt P60033 (P60033 whole entry, looked up): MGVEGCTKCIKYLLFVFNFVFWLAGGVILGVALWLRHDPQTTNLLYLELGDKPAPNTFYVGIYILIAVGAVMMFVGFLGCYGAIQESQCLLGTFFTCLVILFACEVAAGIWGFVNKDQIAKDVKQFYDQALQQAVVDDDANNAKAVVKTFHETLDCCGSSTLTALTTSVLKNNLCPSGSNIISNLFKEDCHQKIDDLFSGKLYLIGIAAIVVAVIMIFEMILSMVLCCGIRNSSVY
Sequence of UniProt Q14061 (Q14061 whole entry, looked up): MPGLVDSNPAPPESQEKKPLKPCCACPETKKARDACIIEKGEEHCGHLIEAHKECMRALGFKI
Sequence of UniProt P06493 (P06493 whole entry, looked up): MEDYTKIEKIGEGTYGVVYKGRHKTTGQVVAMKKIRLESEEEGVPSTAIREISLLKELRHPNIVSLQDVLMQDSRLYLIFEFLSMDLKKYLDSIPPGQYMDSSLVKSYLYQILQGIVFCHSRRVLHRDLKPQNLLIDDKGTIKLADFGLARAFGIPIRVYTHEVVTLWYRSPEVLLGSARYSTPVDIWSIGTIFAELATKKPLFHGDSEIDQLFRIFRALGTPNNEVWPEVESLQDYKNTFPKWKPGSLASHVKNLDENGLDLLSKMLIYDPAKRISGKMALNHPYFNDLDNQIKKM
Sequence of UniProt Q86X95 (Q86X95 whole entry, looked up): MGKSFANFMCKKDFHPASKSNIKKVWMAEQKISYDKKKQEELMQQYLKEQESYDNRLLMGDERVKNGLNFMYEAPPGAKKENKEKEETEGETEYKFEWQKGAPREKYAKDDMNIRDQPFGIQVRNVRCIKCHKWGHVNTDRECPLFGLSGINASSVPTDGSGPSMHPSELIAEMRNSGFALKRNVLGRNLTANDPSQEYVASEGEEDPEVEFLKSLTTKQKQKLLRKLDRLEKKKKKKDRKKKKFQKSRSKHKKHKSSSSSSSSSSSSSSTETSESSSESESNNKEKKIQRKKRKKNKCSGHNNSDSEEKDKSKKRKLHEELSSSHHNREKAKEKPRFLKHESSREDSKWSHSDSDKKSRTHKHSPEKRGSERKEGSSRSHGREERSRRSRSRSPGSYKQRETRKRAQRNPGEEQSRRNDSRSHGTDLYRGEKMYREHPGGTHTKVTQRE
Sequence of UniProt Q99627 (Q99627 whole entry, looked up): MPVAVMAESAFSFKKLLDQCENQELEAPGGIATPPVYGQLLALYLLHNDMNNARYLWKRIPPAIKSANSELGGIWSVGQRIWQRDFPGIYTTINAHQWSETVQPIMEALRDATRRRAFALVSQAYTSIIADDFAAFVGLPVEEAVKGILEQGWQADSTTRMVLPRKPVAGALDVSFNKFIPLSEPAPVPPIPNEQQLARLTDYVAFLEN
Sequence of UniProt O75390 (O75390 whole entry, looked up): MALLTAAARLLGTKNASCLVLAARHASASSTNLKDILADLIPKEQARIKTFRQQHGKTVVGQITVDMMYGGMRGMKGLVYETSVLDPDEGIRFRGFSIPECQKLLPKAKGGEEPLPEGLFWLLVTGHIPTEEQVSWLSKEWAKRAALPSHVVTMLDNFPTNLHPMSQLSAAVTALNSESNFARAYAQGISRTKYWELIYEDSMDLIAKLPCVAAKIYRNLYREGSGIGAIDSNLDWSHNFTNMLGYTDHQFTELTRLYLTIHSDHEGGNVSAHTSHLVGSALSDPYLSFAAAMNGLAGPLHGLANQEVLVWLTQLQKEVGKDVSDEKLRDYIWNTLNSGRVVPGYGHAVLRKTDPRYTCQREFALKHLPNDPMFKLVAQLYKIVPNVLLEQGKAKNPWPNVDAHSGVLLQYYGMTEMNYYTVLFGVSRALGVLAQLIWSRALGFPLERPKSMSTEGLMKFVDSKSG
Sequence of UniProt Q9Y6K0 (Q9Y6K0 whole entry, looked up): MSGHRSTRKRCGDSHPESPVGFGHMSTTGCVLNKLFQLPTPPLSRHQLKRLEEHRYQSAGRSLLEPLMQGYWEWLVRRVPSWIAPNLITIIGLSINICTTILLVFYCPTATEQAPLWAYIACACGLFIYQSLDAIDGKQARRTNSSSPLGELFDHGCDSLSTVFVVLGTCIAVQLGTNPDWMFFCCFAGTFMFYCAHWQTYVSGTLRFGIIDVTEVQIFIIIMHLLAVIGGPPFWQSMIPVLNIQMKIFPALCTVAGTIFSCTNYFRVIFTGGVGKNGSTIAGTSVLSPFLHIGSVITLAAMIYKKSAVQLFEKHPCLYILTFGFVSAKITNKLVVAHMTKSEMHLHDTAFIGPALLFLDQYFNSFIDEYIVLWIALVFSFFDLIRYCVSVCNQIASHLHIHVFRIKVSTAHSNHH
Sequence of UniProt Q99439 (Q99439 whole entry, looked up): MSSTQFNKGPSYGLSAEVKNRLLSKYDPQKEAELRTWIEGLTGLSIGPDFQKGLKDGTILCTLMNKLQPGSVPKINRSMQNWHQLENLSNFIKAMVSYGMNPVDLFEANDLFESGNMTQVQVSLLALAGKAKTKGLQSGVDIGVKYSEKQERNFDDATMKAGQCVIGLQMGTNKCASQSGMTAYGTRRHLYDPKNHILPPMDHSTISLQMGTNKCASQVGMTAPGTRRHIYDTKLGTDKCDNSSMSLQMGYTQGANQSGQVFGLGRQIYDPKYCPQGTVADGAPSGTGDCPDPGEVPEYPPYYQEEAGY
Sequence of UniProt Q5JTJ3 (Q5JTJ3 whole entry, looked up): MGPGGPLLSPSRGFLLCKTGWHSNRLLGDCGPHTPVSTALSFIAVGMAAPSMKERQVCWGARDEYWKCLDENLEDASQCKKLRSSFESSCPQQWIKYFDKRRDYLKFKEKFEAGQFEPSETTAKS

Row | Target | log2 fold change (IRAK-1-4 Inhibitor I) | log2 fold change (ibrutinib) | log2 fold change [1] | log2 fold change (ralimetinib) | log2 fold change [2] | log2 fold change [3] | log2 fold change [4] | log2 fold change (pinometostat) | log2 fold change [5] | log2 fold change [6]
1 | CHST10 (UniProt O43529) | 0.056 | -0.062 | -0.135 | 0.059 | 0.042 | -0.435 (active) | -0.003 | 0.082 | 0.025 | 0.036
2 | COA6 isoform 2 (UniProt Q5JTJ3) | 0.043 | 0.036 | 0.019 | -0.071 | 0.045 | 0.059 | -0.026 | -0.04 | 0.016 | -0.004
3 | CIZ1 (UniProt Q9ULV3) | 0.013 | -0.03 | -0.044 | 0.056 | -0.056 | 0.035 | 0.053 | -0.02 | -0.02 | -0.248 (active)
4 | CNN2 (UniProt Q99439) | -0.037 | -0.07 | 0.011 | 0.007 | -0.091 | -0.052 | 0.038 | 0.018 | 0.05 | 0.007
5 | CHMP4B (UniProt Q9H444) | 0.068 | -0.024 | 0.015 | 0.039 | 0.015 | 0.014 | -0.003 | -0.032 | 0.046 | -0.011
6 | CD81 (UniProt P60033) | 0.027 | 0.007 | -0.026 | -0.045 | -0.018 | 0.33 | -0.122 | -0.05 | 0.004 | -0.01
7 | CAMSAP1 isoform 3 (UniProt Q5T5Y3) | -0.076 | -0.069 | -0.29 | -0.031 | -0.062 | -0.078 | 0.031 | 0.121 | -0.056 | 0.108
8 | C4A (UniProt P0C0L4) | 0.017 | 0.08 | -0.01 | -0.083 | 0.226 | 0.111 | 0.01 | -0.11 | 0.086 | -0.192
9 | COX7C (UniProt P15954) | -0.013 | 0.057 | -0.013 | 0.301 | 0.041 | 0.184 | 0.074 | 0.092 | 0.022 | 0.009
10 | C16orf58 (UniProt Q96GQ5) | 0.031 | -0.022 | 0.01 | -0.017 | -0.045 | -0.199 | 0.001 | 0.005 | 0.001 | 0.045
11 | CDK1 (UniProt P06493) | 0 | -0.046 | -0.401 (active) | -0.031 | -0.051 | -0.02 | 0.051 | 0 | 0.012 | -0.021
12 | COPS8 (UniProt Q99627) | -0.006 | 0.039 | -0.011 | -0.042 | 0.031 | 0.043 | 0.027 | -0.021 | -0.006 | 0.13
13 | CBX1 (UniProt P83916) | -0.105 | -0.001 | -0.038 | -0.054 | 0.013 | 0.034 | -0.007 | -0.143 | -0.026 | -0.288 (active)
14 | CD63 (UniProt P08962) | 0.022 | 0.036 | 0.032 | 0.047 | 0.006 | 0.081 | 0.056 | 0.007 | 0.017 | 0.003
15 | CNOT2 (UniProt Q9NZN8) | 0.112 | 0.013 | -0.045 | -0.027 | -0.038 | -0.112 | 0.013 | 0.05 | -0.005 | 0.059
16 | CALCOCO2 isoform 4 (UniProt Q13137) | 0.004 | -0.016 | -0.09 | 0.045 | -0.005 | -0.599 (active) | 0.115 | 0.054 | 0.045 | -0.065
17 | CCNB1 (UniProt P14635) | 0.035 | -0.024 | -0.221 (active) | -0.016 | -0.005 | -0.014 | 0.006 | -0.018 | -0.007 | 0.007
18 | CEPT1 (UniProt Q9Y6K0) | 0.035 | -0.014 | 0.072 | -0.026 | 0.073 | -0.466 (active) | -0.118 | -0.016 | 0.023 | 0.118
19 | CS (UniProt O75390) | 0.02 | -0.004 | 0.002 | -0.04 | -0.178 | -0.148 | -0.069 | -0.05 | 0.02 | 0.008
20 | CPD (UniProt O75976) | -0.011 | -0.018 | -0.015 | -0.03 | -0.058 | -0.126 | 0.077 | 0.002 | 0.04 | -0.019
21 | CNOT7 (UniProt Q9UIV1) | -0.039 | 0.022 | -0.013 | -0.016 | -0.021 | -0.002 | 0.079 | 0.066 | -0.039 | 0.033
22 | COX5A (UniProt P20674) | 0.041 | 0.008 | -0.09 | -0.053 | -0.103 | 0.058 | -0.069 | -0.042 | 0.041 | 0.122
23 | CHD4 isoform 2 (UniProt Q14839) | -0.198 | -0.106 | -0.215 | 0.112 | -0.067 | -0.313 (active) | 0.045 | 0.07 | 0.013 | -0.057
24 | CDK8 (UniProt P49336) | 0.006 | -0.011 | 0.487 (active) | -0.174 | -0.15 | -0.067 | 0.096 | -0.057 |  | -0.005
25 | COX17 (UniProt Q14061) | -0.14 |  | -0.052 | 0.41 | -0.158 | 0.019 | -0.196 | -0.014 | 0.241 | 0.086
26 | CMTM3 (UniProt Q96MX0) | 0.021 | 0.014 | 0.003 |  | -0.108 | 0.068 |  | 0 | 0.12 | -0.062
27 | CIR1 (UniProt Q86X95) | -0.023 | 0.121 | -0.05 | 0.083 | 0.128 | 0.198 | 0.175 | 0.169 |  | 0.022
28 | CCDC167 (UniProt Q9P0B6) | -0.056 | 0.013 |  | -0.028 | 0.163 | -0.258 | 0.061 | 0.052 | 0.034 | 0.021
